A short description of the test: chemical genetic growth profiling, strain panel (AID 1159580).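 Further: tested at 20 µM; growth read once vehicle control cultures reached saturation at 30 °C; 1 = growth at the plate median or of vehicle wells; lower values mean less growth of the strain.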 As to conditions: S. cerevisiae deletion strains, growth OD.
[1] abbreviates: locus YAL013W, strain DEP1, hits give low values.
[2] abbreviates: locus YDR150W, strain NUM1, hits give low values.
[3] abbreviates: locus YGR078C, strain PAC10, hits give low values.
The mark [4] stands for this setting: locus YMR307W, strain GAS1, hits give low values.
The mark [5] stands for this setting: locus YNL153C, strain GIM3, hits give low values.
Setting [6] is: locus YPL055C, strain LGE1, hits give low values.

About 2,000 (36%) of roughly 5,500 compounds were called active. Inconclusive results (about 18%) are left out. This is one part of the list. Unmarked numbers belong to inactive results. No stated cut-off is given here; in the data, active means normalized growth mostly below about 0.91 (no sharp cut-off); inconclusive means no clear call, values can overlap the other calls; inactive means mostly above about 0.92.

As to `O=C(Nc1nccs1)c1ccc([N+](=O)[O-])cc1`, the normalized growth reads like this: under setting [1], 0.979; (locus YBR229C, strain ROT2, hits give low values) 0.97; (locus YCL061C, strain MRC1, hits give low values) 0.992; (locus YDL101C, strain DUN1, hits give low values) 0.972; (locus YDL134C, strain PPH21, hits give low values) 1.01; under setting [2], 0.984. In addition, the normalized growth reads like this: (locus YEL061C, strain CIN8, hits give low values) 0.968; under setting [3], 0.973; (locus YHR030C, strain SLT2, hits give low values) 0.977; (locus YHR087W, strain rtc3, hits give low values) 0.973; (locus YJR043C, strain POL32, hits give low values) 1.02; (locus YJR075W, strain HOC1, hits give low values) 0.924. In addition, the normalized growth reads like this: (locus YKL190W, strain CNB1, hits give low values) 1; (locus YLR039C, strain RIC1, hits give low values) 0.851; (locus YLR058C, strain SHM2 (second series), hits give low values) 0.981; (locus YLR085C, strain ARP6, hits give low values) 0.729 (active); (locus YLR262C, strain YPT6, hits give low values) 0.917; (locus YML094W, strain GIM5, hits give low values) 0.94. The normalized growth by setting is: (locus YMR219W, strain ESC1, hits give low values) 0.978; (locus YMR263W, strain SAP30, hits give low values) 0.986; under setting [4], 0.905; under setting [5], 0.976; (locus YNL298W, strain CLA4 (second series), hits give low values) 0.976; (locus YNL322C, strain KRE1, hits give low values) 0.983. Moreover, the normalized growth (locus YNR030W, strain Alg12, hits give low values) was 0.97; the normalized growth (locus YOL006C, strain TOP1, hits give low values) is 0.514 (active); the normalized growth under setting [6] was 0.97; the normalized growth (locus YPL241C, strain CIN2, hits give low values) is 0.954; the normalized growth (locus YPR135W, strain CTF4, hits give low values) was 0.933.
As for `S=C(Nc1ccccc1)Nc1nccs1`, the normalized growth was 1.01 under setting [1]; 1.01 (locus YAL040C, strain CLN3, hits give low values); 0.993 (locus YCL061C, strain MRC1 (second series), hits give low values); 0.974 under setting [2]; 0.977 (locus YDR363W, strain ESC2, hits give low values); 0.991 (locus YER002W, strain NOP16, hits give low values). The normalized growth runs as follows: under setting [3], 0.988; under setting [4], 0.993; under setting [5], 0.772 (active); (locus YNL175C, strain NOP13, hits give low values) 0.999; (locus YNL197C, strain WHI3, hits give low values) 0.993; (locus YNL224C, strain SQS1, hits give low values) 0.995. Besides, the normalized growth under setting [6] was 0.948.

Source of the values: PubChem BioAssay AID1159580 (chemical genetic matrix, 2015).
